This note sets out measurements from PubChem BioAssay (NCI).

About 79,000 compounds went through this panel and 15% of them were active in at least one assay; those are over-represented in the sample as a whole. Values without a mark were called inactive. Activity calls are given as the source filed them. Cut-off read from the data, not from the text of the source: active = growth inhibition above about 70%; inactive = the rest. Where a SMILES comes first, the peptide text is derived from it. The star is where a group is joined. ONp = O=[N+]([O-])c1ccc(O*)cc1; Tos = Cc1ccc(S(=O)(=O)*)cc1

A short description of assay [1]: NCI Yeast Anticancer Drug Screen. Data for the rad50 strain (AID 155).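 Note: 0% = growth of vehicle-only cultures of the same strain.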 To be noted: S. cerevisiae rad50 strain growth inhibition; at 50.0 µM; stronger effect = higher value. In short, it runs like this:
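Cells are treated with compound, grown, and their growth is then scored against vehicle-only cultures of the same repair-deficient yeast strain.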

Assay [2] can be described thus: NCI Yeast Anticancer Drug Screen. Data for the mec2-1 strain (AID 157). The following applies: S. cerevisiae mec2-1 strain, at 50.0 µM, stronger effect = higher value. A digest of the protocol:
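Each compound was tested on mec2-1 yeast, a strain altered in DNA damage repair or cell cycle control. Growth inhibition is reported relative to vehicle.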

The nature of assay [3]: NCI Yeast Anticancer Drug Screen. Data for the sgs1 mgt1 strain (AID 161).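 Note: 0% = growth of cultures given vehicle only.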 To be noted: S. cerevisiae sgs1 mgt1 strain, at 50.0 µM, stronger effect = higher value. In short, it runs like this: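 Genetically altered yeast, compound exposure, growth inhibition relative to vehicle.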
Assay [4] can be described thus: NCI Yeast Anticancer Drug Screen. Data for the cln2 rad14 strain (AID 165).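 Note: 0% = growth equal to vehicle treated cultures.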 To be noted: S. cerevisiae cln2 rad14 strain, at 50.0 µM, stronger effect = higher value. A digest of the protocol:
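Test compounds were added to cln2 rad14 yeast cultures; inhibition of growth was then determined by comparison with vehicle treatment.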

Assay [5] is described as follows: NCI Yeast Anticancer Drug Screen. Data for the bub3 strain (AID 167). To be noted: S. cerevisiae bub3 mutant strain, at 50.0 µM, stronger effect = higher value. A digest of the protocol: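 Part of a panel of yeast mutants defective in DNA damage repair or cell cycle regulation. Each strain is grown with compound, and inhibition is calculated relative to solvent-treated cultures.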

Assay [6] in a line: NCI Yeast Anticancer Drug Screen. Data for the mlh1 rad18 strain (AID 175). The following applies: S. cerevisiae mlh1 rad18 strain growth inhibition; at 50.0 µM; stronger effect = higher value. In short, it runs like this:
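Inhibition values reflect reduced growth of mutant yeast versus vehicle-treated controls following compound exposure; the mutations affect DNA damage repair.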

Turning to `CC1=C(C(=O)CC(=O)C(=O)Nc2ccc(Cl)cc2Cl)Sc2ccccc2N1`, the growth inhibition is -5.65% in assay [1]; -11.2% in assay [2]; -20.1% in assay [3]; -6.1% in assay [4]; 2.55% in assay [5]; 3.45% in assay [6].

Regarding `Cc1ccc(S(=O)(=O)NCNS(=O)(=O)c2ccc(C)cc2)cc1`, the growth inhibition was -37.5% in assay [1]; -7% in assay [2]; 2.05% in assay [3]; 14% in assay [4]; -15.8% in assay [5]; -35.6% in assay [6].

As for `O=C(O)C(Cc1ccccc1)c1ccccc1` (stereo unspecified), the growth inhibition is -39.4% in assay [1]; -12.4% in assay [2]; -11.8% in assay [3]; -21.4% in assay [4]; 9.4% in assay [5]; 2.85% in assay [6].

For the compound `[O-]c1on[n+]2c1c(Nc1ccc(Cl)cc1)nc1ccccc12`, the growth inhibition is -31.1% in assay [1]; -28% in assay [2]; -22.3% in assay [3]; -21.2% in assay [4]; -36.5% in assay [5]; -39.5% in assay [6].

As to `NC(N)=NCCCCNCCCN=C(N)N`, the growth inhibition in assay [1] is -23.2%; in assay [2] it was -42.8%; in assay [3], 1.55%; in assay [4], 3.35%; in assay [5] it was -16.4%; in assay [6], -15.7%.

Take `CCOCCNCc1ccc(Cl)cc1Cl`: the growth inhibition in assay [1] was 4%; in assay [2] it was -1.45%; in assay [3] it was -5%; in assay [4] it was 2.85%; in assay [5], 7.8%; in assay [6] it was -9.7%.

For the compound `CCc1[nH]c(=O)c2oc3cc4ccccc4cc3c2c1C(=O)O`, the growth inhibition was -43.9% in assay [1]; -35.5% in assay [2]; -55.6% in assay [3]; -29.4% in assay [4]; -17.8% in assay [5]; -70.3% in assay [6].

As to `O=C1c2ccccc2C(=O)N1CCn1nc(-c2ccccc2)cc(-c2ccccc2)c1=O`, the growth inhibition in assay [1] is 1.85%; in assay [2], -2.35%; in assay [3] it was -25.5%; in assay [4], 7.9%; in assay [5], 39%; in assay [6] it was -8.6%.

Take `CC1SC(=S)NC1=O` (stereo unspecified): the growth inhibition in assay [1] was -16%; in assay [2], -2.1%; in assay [3], -10.8%; in assay [4], -2%; in assay [5] it was -10.9%; in assay [6], -0.8%.

Regarding `COC(=O)c1cc(C)c(C(=O)O)c(C)c1`, the growth inhibition in assay [1] is 13%; in assay [2], 22.5%; in assay [3] it was 26.6%; in assay [4], 16.3%; in assay [5], 3.9%; in assay [6], 14.9%.

As for `O/N=C1\CCCC\C1=N/O`, the growth inhibition was 6.55% in assay [1]; -9.8% in assay [2]; -8.35% in assay [3]; -3.1% in assay [4]; 8.95% in assay [5]; -4.25% in assay [6].

For the compound `Cc1ccc(S(=O)(=O)NCC(=O)NCC(=O)Oc2ccc([N+](=O)[O-])cc2)cc1` (Tos-Gly-Gly-ONp), the growth inhibition is 52.7% in assay [1]; 13% in assay [2]; 42.2% in assay [3]; 18.8% in assay [4]; 2% in assay [5]; 16% in assay [6].

Turning to `O=C(Cc1ccccc1)NN1C(=O)/C(=C\c2ccc(O)cc2)SC1=Nc1ccccc1`, the growth inhibition is 5.5% in assay [1]; -1.05% in assay [2]; 28.9% in assay [3]; 4.4% in assay [4]; -9.75% in assay [5]; 19.9% in assay [6].

For `COc1cc(C(=O)O)c(Br)c(OC)c1OC`, the growth inhibition in assay [1] is -1.55%; in assay [2], 20.1%; in assay [3] it was 2.55%; in assay [4], -12.7%; in assay [5], 42.9%; in assay [6] it was 1%.

With `Cc1[nH]n(C(=N)N)c(=O)c1CCO`, the growth inhibition in assay [1] was -7.15%; in assay [2] it was 11.6%; in assay [3], -18.6%; in assay [4] it was -6.35%; in assay [5], 2%; in assay [6] it was -50.7%.

On to `CC(=C/C=C/C=C(C)\C=C\C=C(\C)C(=O)O)/C=C/C=C(/C)C(=O)O`, for which the growth inhibition is 18.1% in assay [1]; -7.95% in assay [2]; 8.65% in assay [3]; 7.75% in assay [4]; 16.4% in assay [5]; 16.9% in assay [6].

In the case of `CC(=O)C1=CCC(C(C)C)C1` (stereo unspecified), the growth inhibition in assay [1] was 4.2%; in assay [2] it was -0.9%; in assay [3], -1.2%; in assay [4] it was -1.3%; in assay [5], 17.1%; in assay [6] it was 2%.

Regarding `O=C1c2ccccc2C2NCCCN12` (stereo unspecified), the growth inhibition is -2.55% in assay [1]; -12.3% in assay [2]; -0.4% in assay [3]; -5.65% in assay [4]; -3.55% in assay [5]; 0.9% in assay [6].

Consider `CCCCCCCCCCCC1=C(O)C(=O)C(Br)=C(O)C1=O`, for which the growth inhibition in assay [1] is 39.6%; in assay [2], 14.3%; in assay [3], 44.9%; in assay [4], 19.1%; in assay [5] it was -9.65%; in assay [6] it was 49.9%.

Consider `O=C(Nc1ccc(Cl)c(Cl)c1)OCC1CC2C=CC1C2` (stereo unspecified), for which the growth inhibition in assay [1] was 95.2% (active); in assay [2] it was 97.8% (active); in assay [3], 97.3% (active); in assay [4] it was 94.8% (active); in assay [5] it was 94.9% (active); in assay [6] it was 95% (active).

As to `CCOC(=O)O/C(C)=C\c1ccccc1Cl`, the growth inhibition was 0.4% in assay [1]; -1.15% in assay [2]; -7.75% in assay [3]; 7.75% in assay [4]; -5.85% in assay [5]; 5.7% in assay [6].
